Assay outcomes: PubChem, National Center for Advancing Translational Sciences (NCATS)
Only some compounds are listed: those with a hit (about 8% of all), similar ones and a draw of the others.
SARS PLpro yeast: SARS-CoV PLP inhibition in yeast. S. cerevisiae expressing SARS-CoV PLpro, growth rescue. Potency, µM (doses to about 32.9 µM), for inactives: at the highest dose activity, positive = growth rescue, hits mostly activators. hit rate 0.19% among 330,000. AID 485353; calls by dose curve; also: potency is read from the fitted curve at half-maximal effect; 0% is about no effect; nearly all actives have a fitted effect of over 55% in size
MARV entry inh: inhibitors of Marburg virus binding or cell entry | AID 540276 | Potency, µM (titrated, usually from 37.8 µM), for the others: top-dose activity change, negative = inhibition, usual class: inhibitors | hit rate 1.8% among 300,000 | Marburg virus pseudotyped entry inhibition, cell reporter; calls by dose curve; tested in HEK293 cells; also: potency is read from the fitted curve at half-maximal effect; % is scaled to controls: 0 for no effect and ±100 for the full control effect
HCV inh: HCV inhibition | Potency, µM (top dose mostly 41.8 µM), inactives show top-dose activity change, negative = inhibition, usual class: inhibitors | hit rate 3.4% among 340,000 | Huh7.5.1 HCVcc-Cre infection, luciferase reporter, 44 h; active = well fitted inhibition curve with a large enough effect; inconclusive = small, poorly fitted or top-dose-only effect, or another doubt; inactive = no such curve, though single readings can be large or run the other way; also: potency is read from the fitted curve at half-maximal effect; % is scaled to controls: 0 for no effect and ±100 for the full control effect
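Whole-lifecycle infectious HCVcc-Cre system; cells 1,000/well, compound then virus (~0.5 moi) added 4 h after plating, 44 h culture. Luciferase read 15 sec following 15 min substrate incubation, room temp.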
FMDV antiviral: foot and mouth disease virus antiviral activity | Potency, µM (series often up to 57.9 µM), for the others: at the top dose activity change, negative = inhibition, usual class: inhibitors | FMDV antiviral cell-based qHTS | hit rate 1.2% among 410,000; calls by dose curve; tested in HEK293T cells; also: read-out not given here; potency is read from the fitted curve at half-maximal effect; % is scaled to controls: 0 for no effect and ±100 for the full control effect; nearly all actives have a fitted effect of over 45% in size
HCMV inh: inhibitors of human cytomegalovirus; hit rate 4.5% among 410,000; activity change, negative = inhibition, % at 57.5 µM; HFF cells, HCMV-luciferase reporter, 72 h; stronger effect = lower value; in the data active = activity change below about -60%; inconclusive = no clear call, values can overlap the other calls; inactive = above about -39%; also: % is scaled to controls: 0 for no effect and ±100 for the full control effect
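Two-dose cell screen: HFF monolayers treated with compounds and infected with luciferase-expressing HCMV at 1 PFU/cell, 72 h at 37C, then lysed for luciferase measurement.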
LASV entry inh: inhibitors of Lassa virus binding or cell entry | Lassa virus pseudotype entry inhibition, cell reporter | hit rate 1.2% among 300,000 | Potency, µM (highest dose often 37.9 µM), for inactives: top-dose activity change, negative = inhibition, hits mostly inhibitors; calls by dose curve; tested in HEK293 cells; also: potency is read from the fitted curve at half-maximal effect; % is scaled to controls: 0 for no effect and ±100 for the full control effect; nearly all actives have a fitted effect of over 50% in size
An asterisk follows results filed as active; ? = inconclusive; . = no result shown; [ ] = remark or other dose.

SMILES	SARS PLpro yeast	MARV entry inh	HCV inh	FMDV antiviral	HCMV inh	LASV entry inh
COC(=O)C1=C(C)N=C2S[C@H](C)C(=O)N2[C@@H]1/C=C\c1ccccc1OC	.	2%	.	.	.	.
O=S(=O)(c1ccccc1)N1CCC(c2noc3ccccc23)CC1	.	.	.	.	-13	.
CCN(CC)CCCC(C)NC(=O)c1c(NC(=O)c2ccccc2)sc2c1CCCC2 (stereo not given)	2%	.	10µM*	10%	-27	.
O=C(Nc1nc(-c2cc(F)ccc2F)cs1)C1=NN(c2ccccc2)C(=O)CC1	-7%	-1%	3%	-31%	61	?
CCOC(=O)c1ccc(NC(=S)N2CCC(O)CC2)cc1	2%	?	8%	52%	-3	6%
COc1ccc(Br)cc1C1C(C(=O)Nc2ccc(C)cc2C)=C(C)Nc2ncnn21 (stereo not given)	.	-22%[46.1 µM]	.	5%	0	?
CCC(=O)N1CCN(c2nc(C)nc3sc(C)c(C)c23)CC1	-8%	5%	?	.	-68*	-6%
Cc1cc(=O)n(CC(=O)N2CCCCC2)c2c1c(C)nn2C	.	.	.	9%	0	16%[46.1 µM]
Nc1c(C(=O)Nc2ccc(S(=O)(=O)N3CCCC3)cc2)sc2nc3ccc(OC(F)(F)F)cc3cc12	3%	6.3µM*	?	-1%	-96*	?
C=COC(=O)CSc1nc(-c2cccs2)ccc1C#N	-1%	?	3%	10%	40	3%
Cc1ccc(C2=NN(S(=O)(=O)c3ccccc3)C(c3ccccc3O)C2)cc1 (stereo not given)	-2%	?	14µM*	43%	?	?
C=CCOc1ccc(Br)cc1/C=N/O	-17%	-18%	11µM*	-28%	-1	13%
COCCNc1ccc2cc(S(=O)(=O)N3CCCCC3)ccc2n1	.	.	.	25%	-4	-1%[46.1 µM]
Cc1ccc(C(=O)NC(C#N)=C(Cl)Cl)cc1	-5%	?	6.3µM*	?	-99*	?
O=C(CCc1ccc(S(=O)(=O)NCCc2ccccc2)cc1)N1CCN(Cc2ccc3c(c2)OCO3)CC1	13%	.	.	.	-89*	.
Cc1c(C(=O)NCCN2CCC(c3ccccc3)CC2)cnn1-c1nccc(-c2cccs2)n1	.	.	.	-10%	.	.
CN1C(=O)N(C)c2ccc(Br)c3cccc1c23	0%	.	14µM*	-12%	?	.
COc1cc(NC(=O)c2nn(C)c3c2COc2ccccc2-3)cc(OC)c1OC	.	7%[46.1 µM]	.	-14%	-3	1%[46.1 µM]
O=S(=O)(c1ccc(SCCOc2ccc(F)cc2)nc1)N1CCCC1	-7%	.	16µM*	?	?	.
O=C(Nc1ncccc1O)c1cccc(S(=O)(=O)N2CCN(c3ccc(F)cc3)CC2)c1	-7%	-1%	-10%	-20%	-5	-2%
Cc1oc(-c2ccc(Cl)cc2)nc1CN1CCC(C(=O)N2CCc3ccccc3C2)CC1	1%	3%	-18%	22µM*	.	.
Cc1ccc(C2C(/C=C3/SC(=S)NC3=O)=C(c3cccs3)Oc3ccccc32)cc1 (stereo not given)	-9%	?	?	.	-61*	?
Cc1ccc(S(=O)(=O)Nc2ccccc2C(=O)OC(C)C(=O)Nc2ccc3ccccc3c2)cc1[N+](=O)[O-] (stereo not given)	-1%	?	7%	0%	?	-4%
CCCn1c(=N)c(C(=O)NCc2cccnc2)cc2c(=O)n3cc(C)ccc3nc21	.	9%[46.1 µM]	.	-23%	-19	?
O=C(O)[C@@H](O)c1ccco1	.	-11%	.	.	.	.
Cc1cc(C(=O)C(C)Sc2cccc[n+]2[O-])c(C)n1-c1ccc(Cl)cc1 (stereo not given)	3%	?	4.5µM*	-7%	-26	?
